The source holds several records for some structures; these can differ, active in one and inactive in another. Active and inactive are the calls of the source. How the source made its calls: active means hit-call score of the fitted dose curve at least 0.9, where 1 is the maximum; inactive means score below 0.9.
Legend:
[1] = BSK_hDFCGF_SRB: Viability Assessment in the BioMAP Diversity Plus: hDFCGF Assay (AID 2283061); conditions: primary human foreskin fibroblasts;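 further: cells exposed to compound for 24 h before the read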
In short: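 Primary human foreskin fibroblasts; 24 h post-dose; fixed 10% TCA, stained 0.1% SRB, A560 read; total protein as overt cytotoxicity measure; curves fit bidirectionally vs DMSO control.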

[2] = read-out: TIMP metallopeptidase inhibitor 1 (TIMP1), TIMP1 (gene 7076); assay: BSK_hDFCGF_TIMP1: BioMAP Diversity Plus: hDFCGF Assay for TIMP metallopeptidase inhibitor 1 (TIMP1) Biomarker Activity (AID 2283062); conditions: primary human foreskin fibroblasts; actives raise or lower the signal
In short: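 ELISA readout of TIMP-1 from human dermal foreskin fibroblast cultures 24 h post-dosing. Curves were fitted in both directions against DMSO baseline, with SRB total-protein staining in parallel cultures as a cytotoxicity check.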

[3] = read-out: Monokine induced gamma interferon (MIG), CXCL9 (gene 4283); assay: BSK_hDFCGF_MIG: BioMAP Diversity Plus: hDFCGF Assay for Monokine induced gamma interferon (MIG) Biomarker Activity (AID 2283063); conditions: primary human foreskin fibroblasts; actives raise or lower the signal
In short: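 Fibroblasts (human foreskin, primary) dosed, 24 h, MIG by ELISA; fit bidirectional vs DMSO.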

[4] = read-out: Matrix Metallopeptidase 1 (MMP1), MMP1 (gene 4312); assay: BSK_hDFCGF_MMP1: BioMAP Diversity Plus: hDFCGF Assay for Matrix Metallopeptidase 1 (MMP1) Biomarker Activity (AID 2283064); conditions: primary human foreskin fibroblasts; actives raise or lower the signal
In short: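 hDFCGF primary fibroblasts (human foreskin); chemical added; 24 h; MMP1 by ELISA; bidirectional fit vs DMSO.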

[5] = read-out: Vascular cell adhesion molecule 1 (VCAM1), VCAM1 (gene 7412); assay: BSK_hDFCGF_VCAM1: BioMAP Diversity Plus: hDFCGF Assay for Vascular cell adhesion molecule 1 (VCAM1) Biomarker Activity (AID 2283065); conditions: primary human foreskin fibroblasts; actives raise or lower the signal;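 on AC50: VCAM-1 protein level quantified by ELISA after 24 h chemical exposure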
In short: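 ELISA read-out of VCAM-1 on human skin fibroblasts, 24 h post-dose; gain or loss of signal fitted bidirectionally against DMSO baseline.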

[6] = read-out: Plasminogen activator inhibitor-1 (PAI1), SERPINE1 (gene 5054); assay: BSK_hDFCGF_PAI1: BioMAP Diversity Plus: hDFCGF Assay for Plasminogen activator inhibitor-1 (PAI1) Biomarker Activity (AID 2283066); conditions: primary human foreskin fibroblasts; actives raise or lower the signal
In short: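 Human foreskin fibroblast primary cells, 24 h chemical exposure; PAI-1 measured by ELISA. Bidirectional fitting relative to DMSO; parallel cultures stained with SRB for total protein to flag overt cytotoxicity.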

[7] = read-out: Intercellular Adhesion Molecule 1 (ICAM1), ICAM1 (gene 3383); assay: BSK_KF3CT_ICAM1: BioMAP Diversity Plus: KF3CT Assay for Intercellular Adhesion Molecule 1 (ICAM1) Biomarker Activity (AID 2283067); conditions: primary human keratinocytes with fibroblasts; actives raise or lower the signal
In short: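 ELISA readout of ICAM-1; KF3CT human skin co-culture (keratinocytes + foreskin fibroblasts), 24 h post-dose; gain/loss fit vs DMSO baseline.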

[8] = read-out: Interferon-gamma inducible Protein 10 (IP10), CXCL10 (gene 3627); assay: BSK_KF3CT_IP10: BioMAP Diversity Plus: KF3CT Assay for Interferon-gamma inducible Protein 10 (IP10) Biomarker Activity (AID 2283068); conditions: primary human keratinocytes with fibroblasts; actives raise or lower the signal
In short: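 Signal is secreted/surface IP-10 by ELISA in a human primary skin co-culture of keratinocytes and foreskin fibroblasts, taken 24 h post-dosing; DMSO served as negative control.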

[9] = BSK_KF3CT_SRB: Viability Assessment in the BioMAP Diversity Plus: KF3CT Assay (AID 2283069); conditions: primary human keratinocytes with fibroblasts;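 further: total protein by sulforhodamine B staining as a cytotoxicity measure; read 24 h after compound addition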
In short: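 Keratinocytes co-cultured with foreskin fibroblasts (human primary); chemical added, 24 h; fix 10% TCA, stain 0.1% SRB, A560. Bidirectional fit vs DMSO.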

[10] = read-out: Interleukin-1 alpha (IL1a), IL1A (gene 3552); assay: BSK_KF3CT_IL1a: BioMAP Diversity Plus: KF3CT Assay for Interleukin-1 alpha (IL1a) Biomarker Activity (AID 2283070); conditions: primary human keratinocytes with fibroblasts; actives raise or lower the signal
In short: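 Chemicals were dosed onto co-cultured human keratinocytes and foreskin fibroblasts, IL-1a was quantified by ELISA at 24 h, and activity was fitted in both directions relative to DMSO controls.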

[11] = read-out: TIMP metallopeptidase inhibitor 2 (TIMP2), TIMP2 (gene 7077); assay: BSK_KF3CT_TIMP2: BioMAP Diversity Plus: KF3CT Assay for TIMP metallopeptidase inhibitor 2 (TIMP2) Biomarker Activity (AID 2283071); conditions: primary human keratinocytes with fibroblasts; actives raise or lower the signal
In short: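 Co-culture of human primary keratinocytes and foreskin fibroblasts, measured 24 h after chemical dosing. TIMP-2 quantified by ELISA and fitted in both directions relative to DMSO. Cytotoxicity checked in parallel cultures by SRB total-protein staining.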

[12] = read-out: Transforming growth factor beta 1 (TGFb1), TGFB1 (gene 7040); assay: BSK_KF3CT_TGFb1: BioMAP Diversity Plus: KF3CT Assay for Transforming growth factor beta 1 (TGFb1) Biomarker Activity (AID 2283072); conditions: primary human keratinocytes with fibroblasts; actives raise or lower the signal
In short: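 Human keratinocyte/foreskin fibroblast co-culture; TGF-b1 measured by ELISA 24 h after dosing, fitted bidirectionally versus DMSO. Cytotoxicity checked in parallel cultures by total protein (SRB staining, 560 nm).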

[13] = read-out: Matrix Metallopeptidase 9 (MMP9), MMP9 (gene 4318); assay: BSK_KF3CT_MMP9: BioMAP Diversity Plus: KF3CT Assay for Matrix Metallopeptidase 9 (MMP9) Biomarker Activity (AID 2283074); conditions: primary human keratinocytes with fibroblasts; actives raise or lower the signal;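 on AC50: MMP9 protein level quantified by ELISA in the co-culture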
In short: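 Human keratinocyte/foreskin fibroblast co-culture; compound added; 24 h; MMP-9 by ELISA; bidirectional fit vs DMSO baseline.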

[14] = read-out: urokinase plasminogen activator (uPA), PLAU (gene 5328); assay: BSK_KF3CT_uPA: BioMAP Diversity Plus: KF3CT Assay for urokinase plasminogen activator (uPA) Biomarker Activity (AID 2283075); conditions: primary human keratinocytes with fibroblasts; actives raise or lower the signal
In short: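 ELISA readout of uPA, analyzed for signal gain or loss relative to DMSO, from a human primary keratinocyte–foreskin fibroblast co-culture measured 24 h after chemical treatment.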

CD40, CD40 (gene 958) = assay: BSK_LPS_CD40: BioMAP Diversity Plus: LPS Assay for CD40 Biomarker Activity (AID 2283076); conditions: primary human HUVEC with PBMC; actives raise or lower the signal
In short: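 ELISA readout of CD40 in HUVEC/PBMC co-culture (BSK_LPS system), 24 h post-dosing; bidirectional curve fit, DMSO baseline; parallel SRB total-protein staining for cytotoxicity.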

[15] = read-out: E-selectin (Homo sapiens) (UniProt P16581); assay: BSK_LPS_Eselectin: BioMAP Diversity Plus: LPS Assay for Eselectin Biomarker Activity (AID 2283077); conditions: primary human HUVEC with PBMC; actives raise or lower the signal
In short: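 ELISA readout of E-selectin, 24 h post-dose, HUVEC + PBMC co-culture (LPS system). Gain or loss of signal vs DMSO baseline, bidirectional fit.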

[16] = read-out: Interleukin-8 (IL8), CXCL8 (gene 3576); assay: BSK_LPS_IL8: BioMAP Diversity Plus: LPS Assay for Interleukin-8 (IL8) Biomarker Activity (AID 2283078); conditions: primary human HUVEC with PBMC; actives raise or lower the signal
In short: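 HUVEC + PBMC co-culture, LPS-activated; test chemicals dosed, IL-8 read by ELISA at 24 h. Bidirectional curve fit vs DMSO baseline (gain or loss of signal).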

[17] = BSK_LPS_SRB: Viability Assessment in the BioMAP Diversity Plus: LPS Assay (AID 2283079); conditions: primary human HUVEC with PBMC;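 further: total protein by sulforhodamine B absorbance as a cytotoxicity measure; measured one day after compound addition; fitted in both directions against DMSO so loss or gain of signal counts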
In short: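 HUVEC + PBMC co-culture, LPS-stimulated; compound 24 h. 10% TCA fix, 0.1% SRB stain, A560. Bidirectional fit vs DMSO.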

[18] = read-out: Interleukin-1 alpha (IL1a), IL1A (gene 3552); assay: BSK_LPS_IL1a: BioMAP Diversity Plus: LPS Assay for Interleukin-1 alpha (IL1a) Biomarker Activity (AID 2283080); conditions: primary human HUVEC with PBMC; actives raise or lower the signal
In short: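 HUVEC/PBMC co-culture, LPS system; 24 h after dosing; IL-1a by ELISA; gain or loss of signal fitted bidirectionally vs DMSO baseline.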

Measured: AC50

Sequence of E-selectin (Homo sapiens) (P16581 whole entry, looked up): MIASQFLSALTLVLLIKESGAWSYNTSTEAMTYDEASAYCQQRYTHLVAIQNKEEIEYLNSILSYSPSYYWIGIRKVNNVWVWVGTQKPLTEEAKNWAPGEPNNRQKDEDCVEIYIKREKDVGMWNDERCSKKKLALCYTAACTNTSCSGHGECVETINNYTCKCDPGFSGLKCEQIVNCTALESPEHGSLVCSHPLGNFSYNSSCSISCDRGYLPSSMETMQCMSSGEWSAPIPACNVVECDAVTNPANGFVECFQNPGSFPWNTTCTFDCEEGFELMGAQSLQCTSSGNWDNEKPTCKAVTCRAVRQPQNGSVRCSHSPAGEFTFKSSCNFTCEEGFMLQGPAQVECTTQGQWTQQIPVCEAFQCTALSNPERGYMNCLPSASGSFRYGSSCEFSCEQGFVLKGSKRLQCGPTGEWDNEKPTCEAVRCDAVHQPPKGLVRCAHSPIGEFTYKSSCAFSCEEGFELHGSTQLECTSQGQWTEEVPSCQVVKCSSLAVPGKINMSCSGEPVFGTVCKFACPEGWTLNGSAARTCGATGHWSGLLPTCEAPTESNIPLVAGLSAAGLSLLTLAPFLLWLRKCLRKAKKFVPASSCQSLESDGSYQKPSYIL

CCC(C)c1cc([N+](=O)[O-])cc([N+](=O)[O-])c1OC(=O)OC(C)C (stereo unspecified)
active: [1] 9.55 µM | [2] 11.2 µM | [3] 9.32 µM | [4] 11 µM | [5] 7.79 µM | [6] 4.79 µM | [7] 9.58 µM | [8] 5.26 µM | [9] 25.3 µM | [10] 20 µM | [11] 20 µM | [12] 20 µM | [13] 20 µM | [14] 20 µM | CD40, CD40 (gene 958) 7.3 µM | [15] 15 µM | [16] 29.7 µM | [17] 11.9 µM

O=C1c2ccccc2C(=O)c2c(O)ccc(O)c21
inactive: [1] | [2] | [3] | [4] | [5] | [7] | [8] | [9] | [10] | [11] | [12] | [13] | [14] | CD40, CD40 (gene 958) | [15] | [16] | [17]
active: [6] 4.59 µM

O=CN1CCOCC1
inactive: [1] | [2] | [3] | [4] | [5] | [6] | [7] | [8] | [9] | [10] | [11] | [13] | [14] | CD40, CD40 (gene 958) | [15] | [16] | [17]

C=CC(C)(O)CCC=C(C)C (stereo unspecified)
inactive: [1] | [2] | [3] | [4] | [5] | [6] | [7] | [8] | [9] | [10] | [11] | [13] | [14] | CD40, CD40 (gene 958) | [15] | [16] | [17]

O=C1OC[C@H](Cc2cccc(O)c2)[C@H]1Cc1cccc(O)c1
inactive: [1] | [2] | [3] | [4] | [5] | [6] | [7] | [8] | [9] | [10] | [11] | [12] | [13] | [14] | CD40, CD40 (gene 958) | [15] | [16] | [17] | [18]

CC(CN=Cc1ccccc1O)N=Cc1ccccc1O (stereo unspecified)
active: [16] 0.151 µM
inactive: [1] | [2] | [3] | [4] | [5] | [6] | [7] | [8] | [9] | [10] | [11] | [13] | [14] | CD40, CD40 (gene 958) | [15] | [16] | [17]

c1ccc(CCc2ccccc2)cc1
active: [1] 30.3 µM | [2] 36.6 µM | [4] 36.7 µM | [5] 30.9 µM | [6] 31.1 µM | [8] 30 µM | [9] 28.5 µM | [10] 25.2 µM | [11] 13.4 µM | [12] 12.8 µM | [13] 28.5 µM | [14] 20 µM | CD40, CD40 (gene 958) 30.9 µM | [15] 31.9 µM | [16] 20 µM | [17] 36.4 µM
inactive: [3] | [7]

C[C@@H]1CCN(C(=O)[C@H](CCCN=C(N)N)NS(=O)(=O)c2cccc3c2NC[C@H](C)C3)[C@@H](C(=O)O)C1
inactive: [1] | [2] | [3] | [4] | [5] | [6] | [7] | [8] | [9] | [10] | [11] | [12] | [13] | [14] | CD40, CD40 (gene 958) | [15] | [16] | [17]

COc1cc(Cl)c(OC)cc1N
inactive: [1] | [2] | [3] | [4] | [5] | [6] | [7] | [8] | [9] | [10] | [11] | [12] | [13] | [14] | CD40, CD40 (gene 958) | [15] | [16] | [17]

CCCCCC(C=O)=Cc1ccccc1
active: [1] 31.5 µM | [4] 0.146 µM | [5] 20 µM | [7] 33.1 µM | [8] 30.4 µM | [9] 36.5 µM | [10] 20 µM | [11] 30 µM | [13] 34.5 µM | [14] 35.9 µM | CD40, CD40 (gene 958) 33.3 µM | [15] 31.1 µM | [17] 32.8 µM | [18] 34.3 µM
inactive: [2] | [3] | [6] | [12] | [16]

CC(C)(N=C=O)c1cccc(C(C)(C)N=C=O)c1
inactive: [1] | [2] | [3] | [4] | [5] | [6] | [7] | [8] | [9] | [10] | [11] | [12] | [13] | [14] | CD40, CD40 (gene 958) | [15] | [16] | [17]

CCCCN(CCCC)C(=O)N(CCCC)CCCC
inactive: [16]
active: [1] 10.3 µM | [2] 9.64 µM | [3] 11.9 µM | [4] 11.5 µM | [5] 9.04 µM | [6] 11 µM | [7] 8.66 µM | [8] 11 µM | [9] 8.91 µM | [10] 10.5 µM | [11] 4.62 µM | [12] 5.42 µM | [13] 10.3 µM | [14] 7.68 µM | CD40, CD40 (gene 958) 20 µM | [15] 20 µM | [17] 30.2 µM

Reference: PubChem BioAssay (EPA / NIEHS)
